# Assay results taken from ChEMBL document CHEMBL4888484, “Replenishing the malaria drug discovery pipeline: Screening and hit evaluation of the MMV Hit Generation Library 1 (HGL1) against asexual blood stage Plasmodium falciparum ,using a nano luciferase reporter read-out” (2022).
# In all, about 150,000 compounds went through this assay and about 540 (0.36%) showed an effect of 50% or more. The full list was thinned out, with strong results kept by preference.
# System: Plasmodium falciparum
# Assay: Primary screen in NF54 nanoGlo assay, in single point, at 2uM, 72h; a lower Z score goes with more inhibition
# Format: functional, Erythrocyte
# Conditions: timepoint 72 hour
Structure (SMILES),% Inhibition,Z score
CCC1CN(C(=O)NCc2cc(OC)no2)CC(C)O1 (centres undefined),-11%,2.2
Cc1ccc2nc(-c3cnoc3C)cn2c1,0%,0.04
CN(CC(=O)NCc1cccs1)c1nnc(N2CCCC2=O)s1,-2%,0.36
COCCN1CC[C@H](CN(C)S(=O)(=O)Cc2ccc(Cl)cc2)C1,-6%,1.12
CN1CC[C@@H](CNC(=O)c2ccnc3c2ncn3C)[C@@H]1c1cccnc1,1%,-0.18
Cc1nn2c(-c3ccc(-c4ccccc4)cc3)ccnc2c1Cl,-12%,1.64
CCC(C)C(NC(=O)C1CCC(C)CC1)C(=O)NC1CCN(Cc2ccccc2)CC1 (centres undefined),-3%,0.32
O=C(Cn1nnc2ccccc21)N(Cc1ccccc1)C1(C(=O)Nc2ccc3c(c2)OCO3)CCCCC1,50%,-5.71
COc1cc(CNC2CCCCCC2)ccc1OC[C@@H](O)CN1CCCCCC1,1%,-0.22
c1ccc2c(c1)CCCC2N1CCCC(Cn2cncn2)C1 (centres undefined),-9%,1.31
COc1ccc(CNC/C=C/c2ccccc2)cc1,-20%,2.3
O=C(O)c1cc(NS(=O)(=O)c2cc(F)ccc2F)ccc1N1CCCCCC1,-4%,0.67
CCC(CC)C(=O)Nc1cc(C2CC2)nn1-c1nc(-c2ccccc2)cc(=O)[nH]1,69%,-9.47
COc1ccc(CC(=O)N2CC3(C[C@H](N4CCCCC4)CO3)C2)cc1,-5%,0.75
O=C1c2cc(Nc3ccccc3)c3c4c(cc(Nc5ccccc5)c(c24)C(=O)N1c1ccccc1)C(=O)N(c1ccccc1)C3=O,3%,-0.42
Cc1cc(N(C)CCC2CC2)nc([C@H](C)N(C)CCC2CC2)n1,59%,-9.38
Cc1nc(CCNc2nc(-c3ccccn3)nc3c2CCNCC3)no1,-2%,0.27
CCC1=Nc2ccccc2N=C(NC(=O)CN2CCN(C)CC2)[C@H]1c1ccccc1,-6%,0.93
COc1ccc(-c2c[n+](-c3ccc(Cl)cc3)c3n2CCCCC3)cc1,64%,-6.22
O=C(Cn1cc(S(=O)(=O)N2CCOCC2)ccc1=O)Nc1ccc(F)cc1Cl,4%,-0.76
CN1C(=O)c2ccccc2O[C@H]2CN(Cc3ccccc3)C[C@H]21,-9%,1.36
COc1cccc(NC(=O)Cn2c(C)ccc(NS(=O)(=O)c3ccc(C)cc3)c2=O)c1,74%,-9.85
Cc1ccc(S(=O)(=O)c2c(N)n(-c3ccc4c(c3)OCCO4)c3nc4ccccc4nc23)cc1,6%,-0.5
O=C1NCCCN1C1CCN(Cc2ccc(Cl)c(C(F)(F)F)c2)CC1,10%,-1.75
O=C(N[C@@H]1CC[C@H]2CCOc3ccccc3C(=O)N3CCN(C4CCC(F)(F)CC4)C[C@H]3C(=O)NC[C@H]1O2)C1CCOCC1,29%,-3.41
COc1ccc2c(c1)[n+](CC(=O)c1ccc(-c3ccc(Br)cc3)cc1)c(CO)n2C,70%,-5.57

Structure (SMILES),% Inhibition,Z score
OC1CCN(Cc2ccc(CNc3ccc(F)cn3)cc2)CC1,-6%,0.93
Cc1cc(=O)[nH]c(-n2nc(C3CC3)cc2NC(=O)C(C)(C)Oc2ccc(Cl)cc2)n1,84%,-15.44
CCOc1cccc(C(=O)N[C@H]2CCN(Cc3ccccn3)C[C@@H]2O)c1,2%,-0.4
COc1cccc([C@H]2CC(O)=Nc3c2ncn3-c2cccnc2)c1OC(C)C,28%,-3.13
O=C1c2ccccc2C(=O)N1Cc1nc(-c2cccnc2)no1,-9%,1.34
Cc1cccc(Cc2c(C)nn(-c3nc(C)cc(C)n3)c2O)c1,36%,2.2
COc1ccc(-c2nn3c(N4CCN(CC=Cc5ccccc5)CC4)cc(C)nc3c2C)cc1OC,72%,-3.65
CC(C)NC(=O)CN(C)CC(=O)Nc1cc(C2CCCC2)nn1-c1ccccc1,1%,-0.16
CNC(=O)[C@@H]1C[C@H](NCc2cc(OC)c(OC)c(OC)c2)CN1CC(c1ccccc1)c1ccccc1,54%,-11.4
CC(C)Cc1ccc(CN2CCN([C@H]3CCNC3)CC2)s1,-6%,0.81
CCCN1C(=O)c2ccccc2N2C(=O)CC[C@@]12C(=O)Nc1ccc(OC)cc1,88%,-16.69
Cc1ccc(CC(=O)Nc2cc(C(F)(F)F)n(C)n2)cn1,-6%,0.61
Nc1ccc(F)cc1NC(=O)c1coc(-c2ccccc2)n1,-10%,1.7
Cc1noc(CNC(=O)c2ccc3[nH]c(=O)[nH]c3c2)n1,-7%,1.3
Cc1c(C(c2c(C)n(C)n(-c3ccccc3)c2=O)c2c[nH]c3ccccc23)c(=O)n(-c2ccccc2)n1C,-6%,0.93
Cc1nc2ccccn2c(=O)c1CCN[C@@H](C)c1cccc(-n2cccn2)c1,0%,0.05
Cc1ccc(NC(=O)Cn2cc(S(=O)(=O)N3CCCCCC3)ccc2=O)c(C)c1,-2%,0.3
C[C@@]1(NC(=O)CCc2nc(C3CCCC3)no2)CC=CCC1,-10%,1.9
Oc1cccc(CN[C@H]2CCCc3occc32)c1Cl,78%,-12.81
COc1cccc(CN2C(=O)c3cc4ccc(OC)cc4n3C[C@@]2(C)C(=O)NC2CCCCCC2)c1,-12%,1.58
Cc1cnc(C2CCOCC2)n1CC1CCN(C(=O)c2cccs2)CC1,-4%,0.55
CC(=O)Oc1ccc(N2C(=O)[C@@H]3[C@H](Cc4ccccc4)N[C@]4(C(=O)Nc5c4ccc(Cl)c5C)[C@@H]3C2=O)cc1,-4%,0.38
CCc1ccc(/C=C/c2c[nH]c3ccccc23)[n+](CC)c1,93%,-8.52
COc1ccccc1Nc1c2c(nc3ccc(NC(=O)c4ccc5c(c4)OCO5)cc13)CCCC2,2%,-0.26
CC(NCC(O)COc1ccc2c(c1)OCO2)c1ccccc1 (centres undefined),-9%,1.69
O=C(Nc1ccc(Cl)cn1)c1cccc2ccccc12,-6%,1.15

Structure (SMILES),% Inhibition,Z score
CCc1nc2c(C(=O)N3CCOc4c(C)cc(C)cc43)ccnc2[nH]1,71%,-10.67
Cc1cnccc1NCCNCc1ccnc(C(C)C)n1,-15%,1.39
CCN1CCN(CCN2CC3(CCN(Cc4ccccc4C#N)CC3)OC2=O)CC1,2%,-0.49
COC(=O)C1=C(c2ccccc2)S/C(=C2/C(=S)C(C)(C)Nc3ccc(C)cc32)S1,-8%,0.99
CCOC1CC(NC(C)C(=O)N(C)Cc2cccc(F)c2)C12CCCC2 (centres undefined),4%,-0.62
CCN(CC)CCNCc1cccc(Cl)c1Cl,-2%,0.28
CC(C)[C@H]1CN(C(=O)c2nc(C(F)(F)F)n3c2CCCC3)CCN1,-15%,1.9
CN(C)c1noc(CN2CCc3c(F)cc(F)cc3C2)n1,10%,-0.88
Cc1nccn1CC(=O)N[C@@H](C)C1=CCCCC1,3%,-0.38
Cc1ccccc1CNC1C(=O)NCCC1C (centres undefined),74%,1.17
CCOc1cccc(-c2ccc3nc(-c4cccc(OC)c4)c(CCC(=O)NCCN4CCCC4)n3c2)c1,59%,-11.14
Cc1cccc(C(=O)ON2C(=O)CCC2=O)c1,39%,1.28
CC(C)c1nccn1CC(=O)NC(C1CC1)C1CC1,1%,-0.12
Cc1cc(C)c(C(=O)N2C[C@H](F)C[C@H]2C(N)=O)o1,1%,-0.13
Cc1nn(C2CCCC2)c2nc(-c3cccs3)[nH]c12,-10%,1.39
CCc1nc2cc(N3CCC(C(=O)NCc4cc(F)cc(F)c4)CC3)cnc2nc1CC,-5%,0.82
CCOc1cc(CNc2cccc3ccccc23)cc(Br)c1OCC(=O)NC(C)(C)C,56%,-9.96
CN(Cc1ncc(-c2ccccc2)o1)c1ccccc1,-6%,0.5
CCN(c1noc(C2CCN(C(=O)C(C)C)CC2)n1)C(C)C,-18%,2.32
CC(C)C(=O)N(Cc1ccc(OS(=O)(=O)C(C)C)cc1)CC1CC1,-21%,4
Cc1cc(Nc2ccc(C)c(Cl)c2)c2cccc(C)c2n1,23%,-2.05
CNC(=O)c1cc(S(=O)(=O)N2CC=CC2)cn1C,-4%,0.78
Cc1cccc(CN(C(=O)C2CCCC2)c2ccc(CC(=O)NCCN3CCCC3)cc2)c1,20%,-2.23
O=C(c1ccc2c(c1)CCC2)N1CC(O)C1,0%,0
COCCN1CC[C@H](CN(C)c2ccncn2)C1,1%,-0.2
